# ± gives the standard deviation of the averaged measurements.
# System: PC9
# Test: area under confluence curve of osimertinib + compound combination regimen (DTP regrowth); compare to osimertinib-only DTP control AUC of the same experiment (AUC (confluence x time, arbitrary))
# Procedure: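 compare to osimertinib-only DTP control AUC of the same experiment; Long-term drug-tolerant persister (DTP) screen in EGFR-mutant NSCLC cell lines in 48-well plates. The test compound was given at one fixed dose with osimertinib, either upfront (from day 0 to the DTP stage at 10-21 days, then drug-free medium) or sequentially (osimertinib alone to the DTP stage, then the test compound). IncuCyte confluence was tracked until osimertinib-only controls regrew, and AUC was computed in Prism. AUC scale depends on experiment duration, so each row carries the same-experiment osimertinib-only DTP and DMSO control AUCs; combination activity = control minus combo AUC. Osimertinib dose not stated.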
# [1] = test compound dose 10 nM, dosing schedule: sequential, osimertinib-only DTP control AUC in same experiment: 14708, DMSO control AUC in same experiment: 21341
# [2] = test compound dose 10 nM, dosing schedule: upfront, osimertinib-only DTP control AUC in same experiment: 21313, DMSO control AUC in same experiment: 21341
# [3] = test compound dose 1000 nM, dosing schedule: sequential, osimertinib-only DTP control AUC in same experiment: 10725, DMSO control AUC in same experiment: 30578
# [4] = test compound dose 1000 nM, dosing schedule: upfront, osimertinib-only DTP control AUC in same experiment: 10245, DMSO control AUC in same experiment: 30578
smiles,measurement,setting,value
Cn1cc(CNCC2CCN(c3ncc(C(=O)NO)cn3)CC2)c2ccccc21 [Quisinostat] + C=CC(=O)Nc1cc(Nc2nccc(-c3cn(C)c4ccccc34)n2)c(OC)cc1N(C)CCN(C)C [osimertinib],area under confluence curve,"test compound dose 10 nM, dosing schedule: sequential, osimertinib-only DTP control AUC in same experiment: 10175, DMSO control AUC in same experiment: 27958",2060
same,area under confluence curve,"test compound dose 10 nM, dosing schedule: sequential, osimertinib-only DTP control AUC in same experiment: 13992, DMSO control AUC in same experiment: 30002",4770
same,area under confluence curve,[1],2700
same,area under confluence curve,"test compound dose 10 nM, dosing schedule: upfront, osimertinib-only DTP control AUC in same experiment: 16134, DMSO control AUC in same experiment: 27958",1380
same,area under confluence curve,[2],6010
same,area under confluence curve,"test compound dose 10 nM, dosing schedule: upfront, osimertinib-only DTP control AUC in same experiment: 22377, DMSO control AUC in same experiment: 30002",4720
CC(=O)Nc1cccc(-n2c(=O)n(C3CC3)c(=O)c3c(Nc4ccc(I)cc4F)n(C)c(=O)c(C)c32)c1 [Trametinib] + C=CC(=O)Nc1cc(Nc2nccc(-c3cn(C)c4ccccc34)n2)c(OC)cc1N(C)CCN(C)C [osimertinib],area under confluence curve,"test compound dose 10 nM, dosing schedule: sequential, osimertinib-only DTP control AUC in same experiment: 14554, DMSO control AUC in same experiment: 49189",10400
same,area under confluence curve,[1],3390
same,area under confluence curve,[2],6970
same,area under confluence curve,"test compound dose 10 nM, dosing schedule: upfront, osimertinib-only DTP control AUC in same experiment: 24473, DMSO control AUC in same experiment: 49189",9410
C[C@@]1(C(=O)Nc2ccc(F)nc2)CCCN1c1nc(Nc2cc(C3CC3)n[nH]2)c2cccn2n1 + C=CC(=O)Nc1cc(Nc2nccc(-c3cn(C)c4ccccc34)n2)c(OC)cc1N(C)CCN(C)C [osimertinib],area under confluence curve,"test compound dose 100 nM, dosing schedule: sequential, osimertinib-only DTP control AUC in same experiment: 1963, DMSO control AUC in same experiment: 30580",219 ± 17
same,area under confluence curve,"test compound dose 100 nM, dosing schedule: sequential, osimertinib-only DTP control AUC in same experiment: 12502, DMSO control AUC in same experiment: 49143",7400
same,area under confluence curve,"test compound dose 100 nM, dosing schedule: sequential, osimertinib-only DTP control AUC in same experiment: 14708, DMSO control AUC in same experiment: 21341",3460
same,area under confluence curve,"test compound dose 100 nM, dosing schedule: upfront, osimertinib-only DTP control AUC in same experiment: 8618, DMSO control AUC in same experiment: 30580",4520 ± 430
same,area under confluence curve,"test compound dose 100 nM, dosing schedule: upfront, osimertinib-only DTP control AUC in same experiment: 21313, DMSO control AUC in same experiment: 21341",7730
same,area under confluence curve,"test compound dose 100 nM, dosing schedule: upfront, osimertinib-only DTP control AUC in same experiment: 28310, DMSO control AUC in same experiment: 49143",13100
CN1CCN(CCOc2cc(OC3CCOCC3)c3c(Nc4c(Cl)ccc5c4OCO5)ncnc3c2)CC1 [Saracatinib] + C=CC(=O)Nc1cc(Nc2nccc(-c3cn(C)c4ccccc34)n2)c(OC)cc1N(C)CCN(C)C [osimertinib],area under confluence curve,"test compound dose 300 nM, dosing schedule: sequential, osimertinib-only DTP control AUC in same experiment: 9267, DMSO control AUC in same experiment: 19507",4570
same,area under confluence curve,"test compound dose 300 nM, dosing schedule: sequential, osimertinib-only DTP control AUC in same experiment: 12589, DMSO control AUC in same experiment: 28243",8930
same,area under confluence curve,"test compound dose 300 nM, dosing schedule: upfront, osimertinib-only DTP control AUC in same experiment: 10534, DMSO control AUC in same experiment: 19507",1600
same,area under confluence curve,"test compound dose 300 nM, dosing schedule: upfront, osimertinib-only DTP control AUC in same experiment: 16088, DMSO control AUC in same experiment: 28243",16200
Oc1nc(-c2ccc(C(F)(F)F)cc2)nc2c1CSCC2 + C=CC(=O)Nc1cc(Nc2nccc(-c3cn(C)c4ccccc34)n2)c(OC)cc1N(C)CCN(C)C [osimertinib],area under confluence curve,"test compound dose 300 nM, dosing schedule: sequential, osimertinib-only DTP control AUC in same experiment: 12502, DMSO control AUC in same experiment: 49143",9570
same,area under confluence curve,"test compound dose 300 nM, dosing schedule: upfront, osimertinib-only DTP control AUC in same experiment: 28310, DMSO control AUC in same experiment: 49143",8680
C[C@@H](Nc1cc(F)cc(F)c1)c1cc(C(=O)N(C)C)cc2c(=O)cc(N3CCOCC3)oc12 + C=CC(=O)Nc1cc(Nc2nccc(-c3cn(C)c4ccccc34)n2)c(OC)cc1N(C)CCN(C)C [osimertinib],area under confluence curve,"test compound dose 1000 nM, dosing schedule: sequential, osimertinib-only DTP control AUC in same experiment: 1963, DMSO control AUC in same experiment: 30580",1970 ± 150
same,area under confluence curve,[3],4550
same,area under confluence curve,"test compound dose 1000 nM, dosing schedule: sequential, osimertinib-only DTP control AUC in same experiment: 12535, DMSO control AUC in same experiment: 43316",4790
same,area under confluence curve,"test compound dose 1000 nM, dosing schedule: sequential, osimertinib-only DTP control AUC in same experiment: 15163, DMSO control AUC in same experiment: 28684",5770
same,area under confluence curve,"test compound dose 1000 nM, dosing schedule: upfront, osimertinib-only DTP control AUC in same experiment: 8618, DMSO control AUC in same experiment: 30580",4780 ± 250
same,area under confluence curve,[4],8450
same,area under confluence curve,"test compound dose 1000 nM, dosing schedule: upfront, osimertinib-only DTP control AUC in same experiment: 15354, DMSO control AUC in same experiment: 43316",8140
same,area under confluence curve,"test compound dose 1000 nM, dosing schedule: upfront, osimertinib-only DTP control AUC in same experiment: 21337, DMSO control AUC in same experiment: 28684",7910
Cc1nc2nc(C)c(O[C@@H]3CCN(c4ccc(-c5ccc(CN6CCOCC6)nn5)cc4)C3)c(C)n2n1 + C=CC(=O)Nc1cc(Nc2nccc(-c3cn(C)c4ccccc34)n2)c(OC)cc1N(C)CCN(C)C [osimertinib],area under confluence curve,[3],14600
same,area under confluence curve,[4],12400
Cc1cc(Nc2ncnc3ccc(NC4=NC(C)(C)CO4)cc23)ccc1Oc1ccn2ncnc2c1 [Tucatinib] + C=CC(=O)Nc1cc(Nc2nccc(-c3cn(C)c4ccccc34)n2)c(OC)cc1N(C)CCN(C)C [osimertinib],area under confluence curve,"test compound dose 1000 nM, dosing schedule: sequential, osimertinib-only DTP control AUC in same experiment: 13992, DMSO control AUC in same experiment: 30002",11100
same,area under confluence curve,"test compound dose 1000 nM, dosing schedule: sequential, osimertinib-only DTP control AUC in same experiment: 16279, DMSO control AUC in same experiment: 29345",17500
same,area under confluence curve,"test compound dose 1000 nM, dosing schedule: upfront, osimertinib-only DTP control AUC in same experiment: 19769, DMSO control AUC in same experiment: 29345",18600
same,area under confluence curve,"test compound dose 1000 nM, dosing schedule: upfront, osimertinib-only DTP control AUC in same experiment: 22377, DMSO control AUC in same experiment: 30002",17200
C[C@@H]1COCCN1c1cc(C2([S@](C)(=N)=O)CC2)nc(-c2cc[nH]c3nccc2-3)n1 + C=CC(=O)Nc1cc(Nc2nccc(-c3cn(C)c4ccccc34)n2)c(OC)cc1N(C)CCN(C)C [osimertinib],area under confluence curve,"test compound dose 1000 nM, dosing schedule: sequential, osimertinib-only DTP control AUC in same experiment: 15001, DMSO control AUC in same experiment: 22064",14300
same,area under confluence curve,"test compound dose 1000 nM, dosing schedule: sequential, osimertinib-only DTP control AUC in same experiment: 15044, DMSO control AUC in same experiment: 30604",12300
same,area under confluence curve,"test compound dose 1000 nM, dosing schedule: upfront, osimertinib-only DTP control AUC in same experiment: 20672, DMSO control AUC in same experiment: 30604",15900
same,area under confluence curve,"test compound dose 1000 nM, dosing schedule: upfront, osimertinib-only DTP control AUC in same experiment: 24924, DMSO control AUC in same experiment: 22064",16500
